# About 2,100 (0.53%) of roughly 400,000 compounds were called active. Not shown: some 14% with an inconclusive outcome. How the calls were made is not given here. Only a selection was taken, and actives are over-represented in it overall.
# Target: Ataxin-2 (Homo sapiens) (UniProt Q99700)
# Assay: qHTS for Inhibitors of ATXN expression.
# Format: functional
# Ataxin-2 (Homo sapiens), sequence (Q99700 whole entry): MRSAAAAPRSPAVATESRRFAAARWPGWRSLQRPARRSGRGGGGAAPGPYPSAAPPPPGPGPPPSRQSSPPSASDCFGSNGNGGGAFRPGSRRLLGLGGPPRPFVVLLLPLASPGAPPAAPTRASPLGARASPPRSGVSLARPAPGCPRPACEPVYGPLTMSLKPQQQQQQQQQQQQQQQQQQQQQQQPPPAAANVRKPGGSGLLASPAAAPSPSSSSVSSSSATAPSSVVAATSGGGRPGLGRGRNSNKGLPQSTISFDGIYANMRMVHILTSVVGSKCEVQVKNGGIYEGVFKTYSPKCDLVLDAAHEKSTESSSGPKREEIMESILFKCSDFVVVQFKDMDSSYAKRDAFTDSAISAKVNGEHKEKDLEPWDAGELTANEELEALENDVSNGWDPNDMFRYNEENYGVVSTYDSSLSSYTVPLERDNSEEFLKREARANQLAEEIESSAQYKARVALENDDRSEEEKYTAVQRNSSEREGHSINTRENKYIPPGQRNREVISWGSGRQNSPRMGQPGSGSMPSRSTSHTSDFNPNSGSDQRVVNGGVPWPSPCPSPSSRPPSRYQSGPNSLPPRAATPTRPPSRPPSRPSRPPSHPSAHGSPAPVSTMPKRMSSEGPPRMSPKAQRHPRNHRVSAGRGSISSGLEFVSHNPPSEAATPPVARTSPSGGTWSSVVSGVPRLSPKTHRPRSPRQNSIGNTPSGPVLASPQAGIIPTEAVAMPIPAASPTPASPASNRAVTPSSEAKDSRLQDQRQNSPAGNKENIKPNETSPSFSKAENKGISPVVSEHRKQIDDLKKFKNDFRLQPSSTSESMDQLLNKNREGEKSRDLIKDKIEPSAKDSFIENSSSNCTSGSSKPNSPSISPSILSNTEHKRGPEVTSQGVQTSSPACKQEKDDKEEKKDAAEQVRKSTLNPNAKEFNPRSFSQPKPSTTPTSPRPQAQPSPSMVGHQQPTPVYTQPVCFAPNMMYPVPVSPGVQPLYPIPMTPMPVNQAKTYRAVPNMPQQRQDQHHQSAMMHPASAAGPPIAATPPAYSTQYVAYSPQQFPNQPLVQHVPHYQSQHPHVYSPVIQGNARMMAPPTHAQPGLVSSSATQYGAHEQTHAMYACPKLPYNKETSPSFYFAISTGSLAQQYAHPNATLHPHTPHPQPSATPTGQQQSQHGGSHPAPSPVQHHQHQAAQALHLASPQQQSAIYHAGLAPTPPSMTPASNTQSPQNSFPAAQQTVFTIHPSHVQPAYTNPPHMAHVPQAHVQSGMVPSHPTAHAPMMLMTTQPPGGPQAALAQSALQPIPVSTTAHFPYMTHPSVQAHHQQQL
row,Compound,Potency
1,CCOC(=O)c1c(C)[nH]c2c1-c1ccccc1C(=O)C2=O,2.82 µM (active)
2,COc1cc(CNC(C)c2ccccc2)cc(Br)c1OCc1ccc(F)cc1 (centres undefined),39.8 µM (active)
3,Cc1ccc(C)c(NC(=O)c2ccc3c(=O)n4c(nc3c2)CCC4)c1,inactive
4,COC(=O)[C@]12CCCCC=C1N(CCC1=CCCCC1)C(=O)[C@H](CC(=O)NCCc1ccccc1OC)C2,39.8 µM (active)
5,CCCn1c(=N)c(C(=O)NCc2cccnc2)cc2c(=O)n3cc(C)ccc3nc21,inactive
6,COc1cccc(CNC(=O)C2CCN(c3nnc(N4CCCC4=O)s3)CC2)c1,inactive
7,O=C(CSc1c2c(nc3ccc(Cl)cc13)CCCC2)NCCCN1CCOCC1,35.5 µM (active)
8,COc1cc(/C=C2/CCC/C(=C\c3cc(O)c(OC)c(Cl)c3)C2=O)cc(Cl)c1O,39.8 µM (active)
9,COc1cc(C(=O)NCCc2csc(-c3ccc(Cl)cc3)n2)cc(OC)c1OC,28.2 µM (active)
10,O=C(CSc1ccccn1)N1CCN(c2ncc(C(F)(F)F)cc2Cl)CC1,inactive
11,Cc1cc(C)cc(NC(=O)Cn2cc(C=O)c3ccccc32)c1,inactive
12,Oc1nc(C(Cl)Cl)nc2sc3c(c12)CCN(Cc1ccccc1)C3,inactive
13,Cc1oc2ccc(O)c(CN3CCCC3)c2c1C(=O)Nc1ccc(C(C)C)cc1,15.8 µM (active)
14,CN(C)S(=O)(=O)c1ccc2oc(SCC(=O)c3c(N)n(C4CC4)c(=O)[nH]c3=O)nc2c1,inactive
15,CCCS(=O)(=O)c1ccc(COC(=O)c2cccc(NC(=O)C(C)C)c2)cc1,inactive
16,CSc1cccc(NC(=S)N(CCCN2CCCC2)Cc2cccn2Cc2ccc(Cl)cc2)c1,31.6 µM (active)
17,O/N=C1\CCCc2ccc3ccccc3c21,inactive
18,COc1ccccc1C1C=C(c2ccc(Cl)cc2)Nc2nc(N3C(=O)CCC3=O)nn21 (centres undefined),inactive
19,CCOCCCn1/c(=N/C(C)=O)c(C#N)cc2c(=O)n3ccccc3nc21,inactive
20,CC(=O)Nc1ccc2nc3c(=O)n(C)c(=O)n(C)c3nc2c1,inactive
21,COc1ccc(C(=O)Nc2nc3n(n2)C(c2ccccc2)C=C(c2ccccc2)N3)cc1 (centres undefined),inactive
22,COc1cccc(/C=N/NC(=O)c2cc3cc([N+](=O)[O-])ccc3s2)c1O,14.1 µM (active)
23,Cc1ccc(NC(=O)CNc2ccccc2CN(C)C2CCCCC2)cc1,inactive
24,COc1cccc(/C=N/n2nnnc2N)c1,inactive
25,CN(C)c1ccc(C(C[N+](=O)[O-])c2c(N)n(C)c(=O)n(C)c2=O)c(F)c1C#N (centres undefined),25.1 µM (active)

row,Compound,Potency
1,COC(=O)C(=C/C(C)=C/c1cccnc1)C(=O)OC,22.4 µM (active)
2,CCOc1ccc(C(=O)C(CN2CCOCC2)c2ccccc2)cc1 (centres undefined),35.5 µM (active)
3,COc1ccc(C(=O)OCCOc2ccccc2C(C)=O)c(O)c1,inactive
4,Fc1ccc(CN2CCN(c3ncccn3)CC2)c(F)c1,inactive
5,Cc1cnc(NC(=O)CSc2nnc3ncccn23)s1,inactive
6,COc1ccc(CN(C)C(S)=Nc2ccc(Cl)cc2)cc1,inactive
7,OC[C@@H]1[C@@H](c2ccccc2)C(c2ccccc2)=NN1c1ccccc1,inactive
8,CCCOc1ccc(CCC(=O)N/N=C/c2ccco2)cc1,inactive
9,COCCN(CCOC)Cc1c(O)ccc2c1O/C(=C\c1ccc(C)o1)C2=O,inactive
10,CN=C(S)Nc1ccc(OCc2ccccc2)cc1,inactive
11,CC(C)CCn1c(=O)c2ccccc2n2c(S)nnc12,inactive
12,COc1ccc(CN2CCN(CC3CC3)CC2CCO)c(C)c1C (centres undefined),inactive
13,Cn1ncc(C#N)c1/N=C/N(Cc1ccccc1)Cc1ccccc1,inactive
14,NC(=O)C1CCN(CC(=O)Nc2ccccc2Sc2ccc(Cl)cc2)CC1,inactive
15,CC1CCCN(C(=S)SCC(=O)c2cc(Br)cc(Br)c2O)C1 (centres undefined),inactive
16,COCc1cc(C)nc2sc(C(=O)Nc3ccccc3Br)c(N)c12,inactive
17,CCOC(=O)C1(Cc2cccc(F)c2)CCN(Cc2cn(CC)nc2C)CC1,inactive
18,O=c1oc2cc(O)ccc2cc1-c1nc2ccccc2o1,inactive
19,CCCCCn1nc(-c2ccccc2)c2nc3ccccc3nc21,inactive
20,CC1CCc2cc(F)ccc2N1C(=O)CSc1n[nH]c2c3cc(F)ccc3nc-2n1 (centres undefined),22.4 µM (active)
21,O=C(NCc1ccc(Cl)c(Cl)c1)C1CCCC1,inactive
22,CCN1C(=O)/C(=C\C=C2/C=CC=CN2CC)SC1=S,20 µM (active)
23,CCCc1cc(CNC(=O)C2CCC(=O)N(CCc3cccc(F)c3)C2)on1 (centres undefined),35.5 µM (active)
24,CCCCNc1nc2cccnc2s1,inactive
25,O=C(CSc1ccc(-c2cccs2)nn1)Nc1ccccc1F,inactive

row,Compound,Potency
1,CCOc1ccccc1NC(=O)/C=C/C(N)=O,39.8 µM (active)
2,CC1Nc2nc(N(C)C)nc(O)c2NC1C (centres undefined),inactive
3,O=C(CCCCn1c(=O)[nH]c2ccsc2c1=O)NCc1ccc2c(c1)OCO2,inactive
4,Cn1cc(/C=N\O)nc2c(=O)n(-c3ccccc3)c(=O)nc1-2,inactive
5,C#CC(=O)N(c1ccc(OC)c(OC)c1)C(C(=O)NC1CCCC1)c1cccs1 (centres undefined),25.1 µM (active)
6,Cc1[nH]c2ccccc2c1C(=O)CN1C(=O)NC2(CCCCCC2)C1=O,inactive
7,COc1ccc(S(=O)(=O)N2CCOCC2)cc1NC(=O)COc1cccnc1[N+](=O)[O-],inactive
8,CCN(CC)C(=O)C1=C(C)N(Cc2ccc(C(C)(C)C)cc2)C(=O)C(CC(=O)NCc2cccc3ccccc23)C1 (centres undefined),25.1 µM (active)
9,O=C(Cn1ncc(Cl)c(Cl)c1=O)c1ccc2c(c1)OCCO2,42.3 µM (active)
10,CN1/C(=C\C(=O)c2cccnc2)C(C)(C)c2ccccc21,inactive
11,O=C(NC1CCCC1)c1[nH]nc2ccccc12,inactive
12,CC[C@@H]1C(c2ccccc2)=NN(c2ccccc2)[C@H]1C(=O)N1CCOC1=O,inactive
13,Cc1ccc(C)c(NC(=O)c2cc3ccccc3o2)c1,inactive
14,CCN1CCN(C(c2cccs2)C(C)NC(=O)C(C)C)CC1 (centres undefined),inactive
15,CCOCCCn1c(=N)c(C(=O)NC2CCCC2)cc2c(=O)n3cccc(C)c3nc21,inactive
16,CC(=O)Oc1ccc(-c2cc3c(OC(C)=O)cc(OC(C)=O)cc3oc2=O)cc1,inactive
17,Cc1cccc(/C=C(\C(=O)C(=O)O)c2ccc3ccccc3n2)c1,inactive
18,COc1ccc(CC(N)c2csc(NC(=O)Nc3ccccc3-c3ccccc3)n2)cc1 (centres undefined),39.8 µM (active)
19,COc1cccc(C(=O)Nc2ccc3[nH]c(O)nc3c2)c1OC,inactive
20,Cn1c(S(=O)(=O)c2ccc([N+](=O)[O-])cc2)nc(Br)c1Br,inactive
21,Fc1ccc2[nH]c3c(N4CCN(Cc5ccc6c(c5)OCO6)CC4)ncnc3c2c1,39.8 µM (active)
22,Cc1cc(C)c2c(N)c3cccc(C)c3nc2n1,inactive
23,Nc1c(C(=O)Nc2ccc(S(=O)(=O)N3CCCC3)cc2)sc2nc3ccc(OC(F)(F)F)cc3cc12,4.47 µM (active)
24,CCCCc1c(-c2ccccc2OC)ncn1CCc1cccc(Cl)c1,31.6 µM (active)
25,CCOC(=O)c1c(C)[nH]c(C(=O)N(C)CC(=O)Nc2ccc(OCC)c(OCC)c2)c1C,inactive

row,Compound,Potency
1,CCN1CCc2c(sc(NC(=O)c3ccc(S(=O)(=O)N4CCCC(C)C4)cc3)c2C(=O)OC)C1 (centres undefined),inactive
2,C=CCn1c(=O)[nH]c2nc3cc(/N=C/N(C)C)c(C)cc3nc2c1=O,inactive
3,COc1ccccc1C(=O)Nc1nc2n(n1)C(c1ccc(F)cc1)C=C(c1ccc(Cl)cc1)N2 (centres undefined),inactive
4,Cn1cc(/C=C/c2cc[n+](C)cc2)c2cc(F)ccc21,inactive
5,COc1cccc(/C=C/c2ccc3cccc(O)c3n2)c1OC,inactive
6,Cc1nc(=O)c(-c2ccccc2)c(C)n1-c1ccccc1Cl,inactive
7,COCCn1c(N)c(C(=O)NCc2cccs2)c2nc3ccccc3nc21,inactive
8,COCc1cc(=O)oc2cc(NS(=O)(=O)c3ccc(C)cc3)ccc12,inactive
9,C#CCn1/c(=N/C(=O)CSC(C)=O)sc2cc(F)ccc21,6.7 µM (active)
10,C(=NOCc1ccccc1)c1ccccn1,inactive
11,O=C(Nc1ccc2c(c1)OCO2)c1sc2cc(Cl)ccc2c1Cl,inactive
12,Cn1c(/C=C(\C#N)C(N)=S)ccc1-c1ccc(Br)cc1,11.2 µM (active)
13,C/C(=N\NC(=O)c1c[nH]c2ccccc12)c1ccccn1,inactive
14,Nc1nnnn1/N=C/c1cc(Cl)cc(Cl)c1O,inactive
15,CN1CCN(CCOCCOc2c(Cl)cc(Cl)cc2Cl)CC1,inactive
16,CC(C)CC(=O)NC(=S)NCc1ccccc1,inactive
17,Cc1cc(C)nc(N(C#N)Cc2ccc(Cl)cc2)n1,inactive
18,COc1ccc(-c2cc(C(=O)NN)[nH]n2)cc1OC,inactive
19,Cc1cc(O)cc2c1C(=O)/C(=C/c1ccco1)O2,inactive
20,CC1(C)CC(=O)C=C(Nc2cccc(C(F)(F)F)c2)C1,inactive
21,Cc1cc(-c2nc(-c3ccncc3)no2)ccc1[N+](=O)[O-],inactive
22,COc1cccc(NC(=O)CN(C)C(=O)[C@@H]2CCCN2C(=O)c2cccs2)c1,inactive
23,C[C@H](CO)N1C[C@H](C)[C@@H](CN(C)C(=O)Nc2ccc(C(F)(F)F)cc2)Oc2c(NC(=O)Nc3ccccc3)cccc2C1=O,25.1 µM (active)
24,COc1ccc(/C=C/C(=O)c2ccc3ccccc3c2O)cc1CN1CCOCC1,inactive

# Source: ChEMBL document CHEMBL1201862, “PubChem BioAssay data set” (2004)
